Shown are actives, neighbours in structure and some others; about 7.1% of the full set was active somewhere.
S2 tox: Viability Counterscreen for Primary qHTS for Inhibitors of ATXN expression; AID 651635, 2014; S2 cells (HEK-293 line with an ATXN2-luciferase reporter) viability, CellTiter-Fluor protease fluorescence, 24 h; hit rate 0.49% among 400,000; Potency, µM (doses to about 56.7 µM), most hits filed as cytotoxic; further: potency means the concentration at half of the fitted maximal effect; nearly all actives have a fitted effect of over 40% in size
SW480 rereplic: A quantitative high throughput screen for small molecules that induce DNA re-replication in SW480 colon adenocarcinoma cells | SW480 DNA re-replication, Hoechst DNA content imaging, 48 h | AID 624297, 2012 | hit rate 1.8% among 340,000 | Potency, µM (titrated, usually from 46.1 µM), for the others: top-dose re-replication activation, hits mostly activators; further: potency means the concentration at half of the fitted maximal effect; % of control where 0% means no effect; nearly all actives have a fitted effect of over 55% in size
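Cells (250 per well) received 23 nL compound or DMSO by pin tool and were kept 48 hr at 37 C, 5% CO2. Nuclei were then stained with Hoechst for 40 min and scanned for DNA content.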
MCF10A rerep: A quantitative high throughput screen for small molecules that induce DNA re-replication in MCF 10a normal breast cells. MCF 10A DNA re-replication, Hoechst nuclear intensity, 48 h. AID 624296, 2012. hit rate 2.9% among 350,000. Potency, µM (top dose mostly 46.1 µM), inactives show at the top dose activity, positive = re-replication, usual class: activators; further: potency means the concentration at half of the fitted maximal effect; % of control where 0% means no effect; nearly all actives have a fitted effect of over 50% in size
IL-1B inflam inh: qHTS for Inhibitors of Inflammasome Signaling: IL-1-beta AlphaLISA Primary Screen; THP-1 LPS/ATP IL-1B secretion, AlphaLISA, 16 h; stronger effect = lower value; activity change, % at 57.5 µM; hit rate 4.7% among 360,000; in the data active means activity change below about -50%; inconclusive means mostly about -30% to -49%; further: on the % scale 0 is the no-effect control and ±100 the full control effect
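THP-1 cells pretreated 1 hr with compounds (up to 57.5 uM final), then stimulated with LPS (250 ng/mL final) plus ATP (1.25 mM final); secreted IL-1B measured by AlphaLISA after 16 hr, decreased signal indicating inhibition.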
PINK1 modulator: A Quantitative High throughput Screen to Identify Chemical Modulators of PINK1 Expression; PINK1 immunofluorescence, high-content cytometry, 24 h; hit rate 0.2% among 410,000; Potency, µM (highest dose often 76.6 µM), for inactives: at the top dose activation (PINK1 increase), most hits filed as activators; active means well fitted activation curve with a large enough effect; inconclusive means small, poorly fitted or top-dose-only effect; cell line not stated here; further: potency means the concentration at half of the fitted maximal effect; % of control where 0% means no effect; nearly all actives have a fitted effect of over 65% in size
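Stable cell line, 250 cells/well, 12 h attachment; compounds pinned at 5 concentrations, 24 h; CCCP control. Fixed with nuclear dye, primary antibodies 12 h at 10 degrees C, secondary plus cell stain; laser-scanning cytometer read.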
ATXN2 expr inh: Primary qHTS for Inhibitors of ATXN expression | HEK-293 ATXN2-luciferase reporter, luminescence, 24 h | Potency, µM (top dose mostly 57 µM), inactives show at the top dose activity change, negative = inhibition, actives largely listed as inhibitors | hit rate 0.72% among 360,000 | AID 1745845, 2022; further: potency means the concentration at half of the fitted maximal effect; on the % scale 0 is the no-effect control and ±100 the full control effect; nearly all actives have a fitted effect of over 55% in size
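qHTS (up to 57 uM final) was run with 24 h compound exposure of reporter cells at 37 °C. Each well was multiplexed: SteadyGlo luminescence measured ATXN2-luciferase expression after a fluorogenic Gly-Phe-AFC viability readout (25 uM final).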
* hit, by the source's call. Unless noted, the call rests on the fitted dose curve; in most records, active means well fitted curve in the direction sought with a large enough effect; inconclusive means small, poorly fitted or top-dose-only effect, or another doubt; inactive means no such curve, though single readings can be large; an effect the other way counts as inactive or inconclusive.

`COc1ccccc1CNC(=O)COc1cc2c(c3oc(=O)cc(C)c13)CCC(C)(C)O2` gave S2 tox inconclusive, SW480 rereplic inconclusive, MCF10A rerep inconclusive, IL-1B inflam inh -61*, PINK1 modulator 0% and ATXN2 expr inh inconclusive.
`COc1ccc(NC(=O)Nc2ccccc2OCc2cc(=O)n3ccccc3n2)c(OC)c1` gave PINK1 modulator -12%.
`CC(C)(C)N(Cc1ccc2c(c1)OCO2)C(=O)/C=C\S(=O)c1ccccc1` (stereo unspecified) gave S2 tox inconclusive, SW480 rereplic 9.2µM*, MCF10A rerep 10µM*, IL-1B inflam inh -61*, PINK1 modulator -1% and ATXN2 expr inh 16µM*.
Cc1cnc(CNC(=O)c2ccc3oc(C(C)C)nc3c2)[nH]1 was read as S2 tox inactive, SW480 rereplic -26%, MCF10A rerep -12%, IL-1B inflam inh -10, PINK1 modulator 1% and ATXN2 expr inh 1%.
For COc1cc(NC(=O)c2ccc3c(c2)OCCO3)ccc1NC(=O)c1ccccc1Cl the results were S2 tox inactive, SW480 rereplic 3%, MCF10A rerep 12%, IL-1B inflam inh -53*, PINK1 modulator 4% and ATXN2 expr inh -29%.
Screening COc1ccc(C(C(=O)NC2CCCCC2)N(C(=O)CCl)c2ccc(OC)cc2)cc1 (stereo unspecified) returned S2 tox 4µM*, SW480 rereplic inconclusive, MCF10A rerep 18µM*, IL-1B inflam inh -90*, PINK1 modulator -2% and ATXN2 expr inh 3.5µM*.
For Cc1ccc(CCNC(=O)CCCn2c(=O)c3ccccc3n(CC(=O)Nc3cc(Cl)ccc3C)c2=O)cc1 the results were S2 tox inactive, PINK1 modulator 1% and ATXN2 expr inh 5%.
Screening CC(=O)Nc1ccc(NC(=O)c2cc(-c3cc(C)cc(C)c3O)n[nH]2)cc1 returned S2 tox inactive, SW480 rereplic -24%, MCF10A rerep 10%, IL-1B inflam inh -5 and PINK1 modulator 4%.
Cc1nc2ccccc2n1CCc1nc2c3ccccc3nc(SCc3ccc(C#N)cc3)n2n1 was read as S2 tox inactive, PINK1 modulator 0% and ATXN2 expr inh 1%.
For COc1ccccc1CNC(=O)CN1N=C(c2ccccc2)CCC1=O the results were PINK1 modulator 1%.
For CCOC(=O)c1nnn(-c2nonc2-n2cccc2)c1CCl the results were S2 tox inactive, SW480 rereplic inconclusive, MCF10A rerep inconclusive, IL-1B inflam inh -117*, PINK1 modulator 4% and ATXN2 expr inh -26%.
For Cc1cccc(NC(=O)/C(C#N)=C/c2cccc([N+](=O)[O-])c2)n1 the results were S2 tox inactive, SW480 rereplic inconclusive, MCF10A rerep 21µM*, IL-1B inflam inh 16 and PINK1 modulator -1%.
For Cc1cc(C(=O)N[C@H](c2ccccc2)[C@@]2(C)C[C@@H]2[C@@H](C)C(=O)Nc2ccc3ccccc3c2)no1 the results were S2 tox inconclusive, SW480 rereplic inconclusive, MCF10A rerep 17%, IL-1B inflam inh -54*, PINK1 modulator 0% and ATXN2 expr inh -17%.
O=C(N/N=C/c1ccc(F)cc1)c1cc(-c2ccco2)nc2ccccc12 was read as S2 tox inconclusive, SW480 rereplic inconclusive, MCF10A rerep 13µM*, IL-1B inflam inh 28, PINK1 modulator 6% and ATXN2 expr inh -7%.
For Cc1ccccc1NC(=O)Cn1c(=O)n(CCCC(=O)NCc2ccc3c(c2)OCO3)c(=O)c2ccccc21 the results were S2 tox inactive, PINK1 modulator 2% and ATXN2 expr inh 13%.
